In all, about 2,500 compounds went through this assay and about 360 (14%) were called active. A selection follows. Unmarked numbers belong to inactive results.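 How the source made its calls: active means signal-lowering compounds whose fitted half-maximal concentration AC50 is no higher than ten times their top tested concentration; inconclusive means flat curve with 30 to 70% inhibition, or poor fit; inactive means flat within 30%, signal increase, or AC50 above limit.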
Assay: HRP/luminol detection interference without ALR, dose response, artefact control for ALR inhibitor project, biochemical, luminescence, no ALR or DTT, cherry-pick (AID 540356);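 on activity change, negative = inhibition: 0% = median of neutral control wells and -100% = median of quercitin 100 µM wells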
Settings: HRP/H2O2 luminol luminescence counterscreen; series mostly up to 10 µM; activity change, negative = inhibition: at the top concentration

| SMILES | activity change, negative = inhibition [%] | AC50 |
| --- | --- | --- |
| CCc1[nH]nc(C(=O)N2CCCC(Nc3ccc(C(C)C)cc3)C2)c1C (stereo unspecified) | -2.33 |  |
| COc1ccc(Nc2cccc(Cl)c2)c(C(=O)O)c1 | -13.4 |  |
| Cc1ccc(N2CCN(C(=O)CNS(=O)(=O)c3ccc(Br)s3)CC2C)cc1 (stereo unspecified) | -2.85 |  |
| CCN(CCNS(=O)(=O)c1ccc2[nH]c(=O)sc2c1)c1ccccc1 | -0.959 |  |
| O=C(C1CCCC1)N1CCCC(Nc2ccccc2)C1 (stereo unspecified) | -1.5 |  |
| O=C(Cc1ccc(Cl)cc1)N1CCN(c2ccccc2)CC1 | -0.387 |  |
| CC(C)c1ccc(S(=O)(=O)Nc2ccc(O)c(Sc3ncn[nH]3)c2)cc1 |  | 9.35 µM (active) |
| FC(F)(F)c1ccc(-c2nc(=S)[nH][nH]2)cc1 | -5 |  |
| CCN(CC)c1ccc(NC(=O)CN2CCN(c3ccc(F)cc3)CC2)cc1 | -1.86 |  |
| Nc1cccc(/C=C/c2ccncc2)c1 | -4.25 |  |
| COc1ccc(Br)cc1C(=O)Nc1ccc(O)cc1 | -12.1 |  |
| O=C1N/C(=N\S(=O)(=O)Cc2ccccc2)S/C1=C/c1cc([N+](=O)[O-])ccc1O | -0.915 |  |
| COc1cc(/C=N/Nc2ccc([N+](=O)[O-])cn2)cc(OC)c1O | -0.153 |  |
| COc1ccc(N2C(=O)CSC2c2ccc([N+](=O)[O-])cc2)cc1 (stereo unspecified) | 0.574 |  |
| O=c1[nH]c(/C=C\c2cccc(Cl)c2)nc(O)c1[N+](=O)[O-] | 2.32 |  |
| O=C1CCCN1CCCNc1ncnc2c1[nH]c1ccc(Cl)cc12 | -0.822 |  |
| COc1cc(/C(C)=N/NC(=O)Cc2c(C)[nH][nH]c2=O)ccc1O |  | 5.67 µM (active) |
| CCN(CC)Cc1c(-c2ccccc2)[nH]c2ccc(C)cc2c1=O | -0.224 |  |
| S=c1[nH]nc(-c2ccco2)n1Cc1ccccc1 | -8.45 |  |
| COc1ccc(-c2n[nH]c(=S)n2Cc2ccco2)cc1 | -2.38 |  |
| O=C(CN1CCN(c2ccccc2)CC1)Nc1ccccc1Cl | -0.658 |  |
| COc1ccc2[nH]c(=S)[nH]c2c1 | -5.52 |  |
| O=C(NNc1ccc(O)cc1)c1ccc(Br)cc1 |  | 9.05 µM (active) |
| CCn1c(-c2cc(OC)c(OC)c(OC)c2)n[nH]c1=S | -10.3 |  |
| Cc1ccc(Nc2c(-c3ccccc3O)nc3cnccn23)cc1 | 0.898 |  |
| Nc1cccc(CCc2ccncc2)c1 | -1 |  |

| SMILES | activity change, negative = inhibition [%] | AC50 |
| --- | --- | --- |
| S=c1[nH]nc(-c2ccncc2)n1Cc1ccco1 | -1 |  |
| O=C(NNS(=O)(=O)c1ccc(F)cc1)c1cc2ccccc2cc1O | -9.25 |  |
| O=C1CCC(=O)N1CNc1ccc(Oc2ccccc2)cc1 | 0.862 |  |
| Cc1ccc(S(=O)(=O)Nc2ccc(O)c(Sc3ncn[nH]3)c2)cc1 |  | 10.4 µM (active) |
| COc1ccc(-c2cn[nH]c2N)c(OC)c1 |  | 7 µM (active) |
| CC(=O)Oc1cc2oc(=O)cc(C)c2cc1Cl | -1.43 |  |
| S=c1nc(-c2cccc(Cl)c2)[nH][nH]1 | -9.58 |  |
| O=C(Nc1ccc2snnc2c1)N1CCN(c2ccccc2)CC1 | -2.31 |  |
| CCCCC(NC(=O)Cc1c(C)c2cc3c(C)c(C)oc3c(C)c2oc1=O)C(=O)O (stereo unspecified) | -14.1 |  |
| O=C(C1CCCN(S(=O)(=O)c2cnc[nH]2)C1)N1CCN(c2ccc(Cl)cc2)CC1 (stereo unspecified) | -7.06 |  |
| O=C(CNc1ccc2ccccc2c1)NNC1=NCCC1 | -0.851 |  |
| COc1cc2c(ccc3cc(OC)c(OC)c(O)c32)cc1O | -17 |  |
| NNC(=O)CCc1nc2ccc(O)cc2[nH]1 |  | 10.3 µM (active) |
| COc1ccc(N2CCN(C(=O)c3ccc(SC)cc3OC)CC2)cc1 | 0.908 |  |
| O=C(NNc1cc(Br)c(O)c(Br)c1)c1ccccc1 | -1.51 |  |
| O=C(CC1CCCC1)N1CCCC(Nc2ccc(F)cc2)C1 (stereo unspecified) | 0.017 |  |
| CC(=O)N1CC[n+]2c(-c3ccc(Cl)cc3)csc21 | -1.68 |  |
| Cc1ccc2c(C)c(C(=O)Nc3ccc(S(=O)(=O)Nc4onc(C)c4C)cc3)oc2c1 | -6.98 |  |
| CC1(C)Nc2ccccc2N(CC(=O)N2CCCCC2)C1=O | -0.3 |  |
| O=C1NC(=O)/C(=C\c2ccc(O)cc2O)S1 |  | 7.54 µM (active) |
| CCN(CC)c1ccc(NC(=O)c2ccc(Br)o2)c(C)c1 | -5.68 |  |
| COc1ccc(NC2CCCN(C(=O)c3cn(C)c4ccccc34)C2)cc1 (stereo unspecified) | -14.7 |  |
| CCn1c(/C=C/c2ccc(O)cc2)nc2ccccc2c1=O | -1.78 |  |
| CCn1c(-c2ccc(N)cc2)nc2ccccc21 | 5.07 |  |
| CCS(=O)(=O)N1Cc2ccccc2CC1C(=O)N1CCN(c2ccccc2)CC1 (stereo unspecified) | 1.97 |  |
| CC(=O)NC(c1cc(Cl)c2ccccc2c1O)C(C)C (stereo unspecified) | -4.5 |  |

| SMILES | activity change, negative = inhibition [%] | AC50 |
| --- | --- | --- |
| O=c1[nH]c(/C=C\c2ccccc2F)nc(O)c1[N+](=O)[O-] | 14.8 |  |
| COC(=O)[C@H](Cc1ccccc1)NC(=O)N1CCN(c2ccccc2)CC1 | 0.603 |  |
| C/C(=N\Nc1cccc(Cl)c1)c1ccncc1 | 3.05 |  |
| c1ccc(-c2nnc(CN3CCN(c4ccccc4)CC3)o2)cc1 | 1.45 |  |
| CC(=O)N1CCN(C(=S)c2ccc(N(C)C)cc2)CC1 | -6.25 |  |
| CCc1ccc(-c2csc3[n+]2CCN3C(C)=O)cc1 | -4.47 |  |
| O=c1[nH]c(/C=C\c2cccc(F)c2)nc(O)c1[N+](=O)[O-] | -1.32 |  |
| COc1cc(/C=N/NC(=O)c2cccc([N+](=O)[O-])c2)cc(OC)c1O | -11.4 |  |
| COc1ccccc1N1CCN(C2CCCN(C(=O)CCc3c(C)noc3C)C2)CC1 (stereo unspecified) | -1.06 |  |
| O=C(CN1C(=O)CCC1=O)NNc1ccc2ccccc2c1 |  | 0.0915 µM (active) |
| S=c1nc(-c2cc(Cl)cc(Cl)c2)[nH][nH]1 | -2.06 |  |
| CCCn1cnc2cc(NCc3ccccc3O)ccc21 | 1.95 |  |
| Cc1cc(N)n2ncc(-c3ccccc3)c2n1 | -0.253 |  |
| Cc1[nH]c2ccccc2c1N=Nc1cccc(C(=O)O)c1 | -10.3 |  |
| O=C(NCC(c1cccnc1)N1CCN(c2ccc(F)cc2)CC1)c1ccco1 (stereo unspecified) | -1.53 |  |
| COc1cc(OC)cc(-c2cn[nH]c2N)c1 | 0.221 |  |
| O=C(O)c1ccc(CSc2nc3ccccc3o2)cc1 | -3.53 |  |
| CC(=O)Nc1ccc(N2C(=O)CSC2c2ccccc2)cc1 (stereo unspecified) | 3.31 |  |
| O=C(O)C(c1ccccc1)N1C(=O)/C(=C\c2ccc(O)c(O)c2)SC1=S (stereo unspecified) |  | 5 µM (active) |
| Nc1cccc(-c2cn3cccnc3n2)c1 |  | 4.52 µM (active) |
| Cc1cc(N2CCN(c3ccccc3)CC2)n2ncnc2n1 | -4.68 |  |
| COc1ccc2nc(N3CCCC3)[nH]c2c1 | -7.05 |  |
| CCN(CC)c1ccc(NC(=O)CN2CCN(c3nc(C)cc(C)n3)CC2)cc1 | -15.6 |  |
| Cc1occc1C(=O)N1CCCC(Nc2ccc(C(C)C)cc2)C1 (stereo unspecified) | -3.64 |  |
